Most compounds without a hit are left out; they make up all but 5.4% or so of the library.
VP16 counter: Gal4-VP16 reporter inhibition counter-screen; Drosophila S2 Gal4-VP16 UAS-luciferase, luminescence, 20 h; Potency, µM (titrated, usually from 53.6 µM), inactives show top-dose activity, negative = inhibition, hits mostly inhibitors; hit rate 3.5% among 310,000;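 also: Gal4-VP16 expression switched on by copper sulfate through the metallothionein promoter; potency is read from the fitted curve at half-maximal effect; % is scaled to controls: 0 for no effect and ±100 for the full control effect; nearly all actives have a fitted effect of over 50% in size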
p53 reactivator: restores transcriptional activity of mutant p53 | H1299 p53-A138V BP100-luciferase reporter, luminescence, 24 h | AID 504706 | Potency, µM (doses to about 92.2 µM), for inactives: top-dose activity change, positive = activation, actives largely listed as activators | hit rate 0.063% among 320,000; also: potency is read from the fitted curve at half-maximal effect; % of control where 0% means no effect; nearly all actives have a fitted effect of over 45% in size
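H1299 (p53-null), stable ts p53-A138V + BP100-Luc; 1000 cells/well, Opti-MEM/10% FBS; cpd 4 pt, 1:5; 24 h, 37 deg C, 5% CO2; detection reagent 10 min RT; luminescence.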
Six1-Eya2 inh: inhibitors of human Six1/Eya2 interaction | Q15475+O00167 | AlphaScreen GST-Six1/His-Eya2 binding, biochemical; hits give low values | activity change, % (no concentration beside the values) | hit rate 0.56% among 360,000; in the data active = activity change below about -65%; inconclusive = mostly about -30% to -63%; also: % is scaled to controls: 0 for no effect and ±100 for the full control effect
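AlphaScreen with GST-Six1 and His-Eya2 (5X mix: 250 nM and 500 nM), glutathione donor and nickel acceptor beads; buffer 50 mM Tris pH 8.0, 300 mM NaCl, 1 mM TCEP; 1 h at 37 C in the dark.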
RORgamma inh: ROR gamma (mouse) transcription inhibition. Drosophila S2 Gal4-RORgamma UAS-luciferase reporter, 20 h. hit rate 5.4% among 310,000. AID 2551. Potency, µM (titrated, usually from 53.6 µM), inactives show at the top dose activity change, negative = inhibition, hits mostly inhibitors. P51450; also: potency is read from the fitted curve at half-maximal effect; % is scaled to controls: 0 for no effect and ±100 for the full control effect; nearly all actives have a fitted effect of over 60% in size
Target sequence (P51450 whole entry, looked up, the tested form may be a part): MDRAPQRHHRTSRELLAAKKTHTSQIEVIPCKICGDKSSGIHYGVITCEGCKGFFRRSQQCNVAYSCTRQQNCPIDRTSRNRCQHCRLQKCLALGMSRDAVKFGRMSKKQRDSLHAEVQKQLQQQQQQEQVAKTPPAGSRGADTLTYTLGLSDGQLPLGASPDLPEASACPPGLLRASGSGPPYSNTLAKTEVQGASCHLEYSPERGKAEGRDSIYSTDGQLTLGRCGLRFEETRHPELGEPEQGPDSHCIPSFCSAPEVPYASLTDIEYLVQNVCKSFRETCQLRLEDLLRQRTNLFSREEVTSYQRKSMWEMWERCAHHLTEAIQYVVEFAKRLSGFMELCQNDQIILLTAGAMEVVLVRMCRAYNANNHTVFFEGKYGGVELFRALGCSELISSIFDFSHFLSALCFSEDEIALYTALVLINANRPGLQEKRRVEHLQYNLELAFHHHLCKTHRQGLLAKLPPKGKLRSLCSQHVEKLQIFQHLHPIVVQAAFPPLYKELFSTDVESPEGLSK
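Drosophila Schneider cells stably carrying a metallothionein-driven Gal4 DBD–ROR gamma fusion and a UAS-Photinus luciferase reporter were exposed to compound for 1 hr, then induced with copper sulfate (700 uM final) for 20 hr at ambient temperature before luminescence reading.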
CtBP-E1A inh: blocks the CtBP interaction with E1A; activity change, % (no concentration beside the values); AlphaScreen GST-E1A/His-CtBP binding, 1536-well; hits give low values; hit rate 0.49% among 340,000; in the data active = activity change below about -65%; inconclusive = mostly about -30% to -63%; also: % is scaled to controls: 0 for no effect and ±100 for the full control effect
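GST-E1A and His-tagged CtBP (125 nM each as 5X stock) were preincubated with pin-transferred compound for 2 h at 37 °C in the dark, then glutathione donor and nickel acceptor beads were added for 1 h before AlphaScreen reading.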
Starred values were filed as active, the others as inactive; ? = inconclusive; / = not tested or not shown; [ ] = dose if it differs, or a comment. Unless noted, calls follow the shape of the dose curve; as a rule, active = well fitted curve in the direction sought with a large enough effect; inconclusive = small, poorly fitted or top-dose-only effect, or another doubt; inactive = no such curve, though single readings can be large; an effect the other way counts as inactive or inconclusive.

SMILES | VP16 counter | p53 reactivator | Six1-Eya2 inh | RORgamma inh | CtBP-E1A inh
Cc1ccn2cc(-c3ccc(Br)cc3)nc2c1 | ? | 3% | -2 | 8.9µM* | -7
COc1ccc(-c2csc(NC(=S)NC(=O)/C=C/c3ccco3)n2)cc1Br | ? | 4% | -4 | 7.9µM* | 3
Cc1cc(C)c(S(=O)(=O)OC[C@H]2C=CC[C@@H](CCC[C@H]3O[C@H](C(=O)OC(C)C)CC[C@@H]3C)O2)c(C)c1 | 1% | / | / | -1% | /
CC(CCc1ccccc1)NC(=O)c1ccccc1Cl (configuration not stated) | 10% | / | 4 | -1% | -1
O=C(N/N=C/c1sc(N2CCOCC2)nc1-c1ccccc1)c1ccccc1Cl | -7% | -1% | -8 | 0% | /
Oc1c(N=Nc2ccc(F)cc2)ccc2ccccc12 | ? | / | ? | 25%[1.91 µM] | -76*
COC(=O)N/N=C(\C)c1ccccc1OC(F)F | -1% | 0% | 1 | 4% | -3
COc1cc(OC)cc(C(=O)N2CCN(C(=O)c3ccc(-c4ccccc4)cc3)CC2)c1 | 7.1µM* | 3% | -9 | 1.1µM* | -14
COc1ccc(NC(=S)NCc2ccc(F)cc2)c(OC)c1 | ? | / | -1 | 13µM* | /
CN(C)C(=O)c1ccc(-c2cncnc2-n2ccnc2)cc1 | -1% | / | / | -1% | /
CCOCCCNC(=O)C(NC(=O)Cc1cccs1)c1ccc(OC)cc1 (configuration not stated) | 3% | 2% | 0 | 11% | 3
Cc1ccc(S(=O)(=O)N(C)C)cc1NC(=S)NC(=O)C12CC3CC(CC(C3)C1)C2 | 7.1µM* | 2% | -3 | 7.1µM* | 12
C=CC1=CCN(S(=O)C(C)(C)C)[C@H]1CCO (some centres not stated) | / | / | 8 | / | 4
Clc1ccc(-c2csc3ncnc(Cl)c23)cc1 | -29% | 8% | 0 | 11µM* | -4
COc1ccc(C(=O)NC(=S)NCc2cccnc2)cc1Br | ? | 11% | 0 | ? | /
O=c1[nH]cnc2scc(-c3ccc(Br)cc3)c12 | 2% | 8% | -1 | -7% | -10
Cc1nc(-n2[nH]c3c(c2=O)CCCC3)[nH]c(=O)c1Cc1ccccc1 | 2.5µM* | -7% | ? | 2.2µM* | ?
COC(=O)c1sc(NC(=S)NNC(=O)c2c(Br)c(C)nn2C)c(C(=O)OC)c1C | ? | -15% | -20 | 6.3µM* | -20
CCOC(=O)N1CCN(C2CCCN(C(=O)c3ccccc3C(F)(F)F)C2)CC1 (configuration not stated) | / | / | 3 | / | -6
COc1ccccc1N(C)S(=O)(=O)c1ccc(C(=O)NCc2ccccc2CN2CCCC2)cc1 | / | / | -3 | / | -3
Cc1ccsc1-c1n[nH]c(=S)n1CC(C)C | 6.3µM* | 1% | 9 | 2.8µM* | 5
CC(C)CC1(C(=O)O)C=CCN1C(=O)c1ccccc1 (configuration not stated) | 1% | / | / | 13% | /
O=C(NNc1nc2c(F)cc(F)cc2s1)C1=COCCO1 | -27% | 6% | -4 | 8.9µM* | 4
Cc1ccc2nc(NC(=O)c3ccccn3)sc2c1 | 1.1µM* | 6% | -73* | 0.35µM* | ?
Nc1nc(CN2CCN(c3cccc(Cl)c3)CC2)nc(N2CCCc3ccccc32)n1 | -27% | -7% | ? | 13% | -10
SMILES | VP16 counter | p53 reactivator | Six1-Eya2 inh | RORgamma inh | CtBP-E1A inh
O=C(NC(=S)Nc1ccc(S(=O)(=O)N2CCCCC2)cc1)c1cccs1 | ? | 0% | 0 | 4.5µM* | -5
CC(C)Oc1ccc(C(=O)NC(=S)N2CCOCC2)cc1 | 1.3µM* | ? | 8 | 3.5µM* | 2
COc1cc(/C=N/n2cnnc2-n2nc(C)cc2C)cc([N+](=O)[O-])c1O | -3% | 3% | 1 | -2% | 12
CC(=O)Nc1ccn(C2OC(C(COC(C)=O)NC(=O)C(COCc3ccccc3)NC(=O)OC(C)(C)C)C(OC(C)=O)C2OC(C)=O)c(=O)n1 (configuration not stated) | -21% | / | / | 0% | /
Cc1cc(=O)oc2cc3oc(=O)cc(C)c3cc12 | -1% | 3% | 2 | -2% | /
COc1cccc(Cn2c(NCc3ccco3)nc3c2c(=O)n(C)c(=O)n3C)c1 | 2.8µM* | -7% | -15 | -38% | -3
COC(=O)c1ccc(NC(=S)NC2CCc3ccccc32)cc1 (configuration not stated) | ? | -4% | 4 | 7.9µM* | -1
COc1cccc(-c2nn3c(-c4ccccn4)nnc3s2)c1 | 0% | ? | ? | 18% | ?
Cc1cc(C(=O)N/N=C/c2ccc(N(C)C)o2)cs1 | 6.3µM* | -2% | -7 | 13µM* | -6
CCCn1c(NCc2ccco2)nc2c1c(=O)n(C)c(=O)n2C | -20% | 1% | -3 | ? | 11
N/C(=N\OC(=O)c1ccccc1)c1ccccn1 | ? | -8% | -4 | 1.6µM* | 3
NC1=NC(=O)C2(COC(c3cccnc3)OC2)S1 (configuration not stated) | -8% | -4% | 3 | -19% | 7
CC1CCCCC1NC(=S)Nc1ccc(SC(F)F)cc1 (configuration not stated) | 11µM* | ? | 0 | 6.3µM* | 2
COc1ccc(C2/C=C\CNCC(=O)N2Cc2ccc(F)cc2)cc1 (configuration not stated) | 4% | -4% | -2 | -8% | 3
S=c1[nH]nc(-c2ccco2)n1/N=C/c1cccc(Cl)c1 | -16% | -2% | -18 | 14µM* | -18
CCN(CC)CCN(C(=O)CCS(=O)(=O)c1ccccc1)c1nc2cc(C)cc(C)c2s1 | -29% | -17% | 4 | 20µM* | 24
O=C(CN1C(=O)C2C3c4ccccc4C(c4ccccc43)C2C1=O)Nc1ccccc1C(=O)O (configuration not stated) | -2% | -20% | -4 | -12% | -6
C[C@H](CO)N1C[C@H](C)[C@H](CN(C)S(C)(=O)=O)OCc2cnnn2CCCC1=O | / | / | -3 | / | 6
COc1ccc(C(=O)NC(=S)Nc2ccc(N3CCCC3)cc2)cc1 | 7.1µM* | 0% | -20 | 2µM* | -13
C1=C(CCNCC2CC2)CCCC1 | -6% | 1% | 7 | 5µM* | 0
CCN(CC)CCN(C(=O)CN1C(=O)c2ccccc2C1=O)c1nc2cc3c(cc2s1)OCO3 | 0% | 26% | -10 | 0% | -83*
COC(=O)Cc1[nH]n(-c2nc3ccccc3s2)c(=O)c1C(C)=Nc1ccc(Cl)cc1 | -20% | 7% | -3 | 11µM* | 0
O=C(c1cc2c(=O)n3ccccc3nc2s1)N1CCc2ccccc2C1 | 2% | 1% | / | 32% | /
Cc1ccc(C=NNc2nc3c([nH]2)c(=O)n(C)c(=O)n3C)cc1 | / | / | -7 | / | -18
